The source of these data is PubChem BioAssay (NCI).

The panel holds about 83,000 compounds, 20% with a hit somewhere; the sample as a whole holds those more often.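 Testing used 96-well plates and a 48-hour single-concentration exposure. Example: -40 means 40% of the starting cells died.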 Unmarked numbers belong to inactive results. The source made the active and inactive calls. Rule for the calls: active = growth percent below 10; inactive = the rest.

What all share (experiment): NCI-60 one-dose screen, 48 h (100 = growth as untreated, 0 = no growth, -100 = all killed)
In one assay the test system is HCT-15 colon. To be noted: 10 µM unless noted.
The next assay concerns HT29 colon. To be noted: 10 µM unless noted.
The subject of a further assay is SNB-75 CNS. To be noted: 10 µM unless noted.
The next assay concerns SNB-19 CNS. The settings on record: 10 µM unless noted.
In the next assay the test system is PC-3 prostate. The settings on record: 10 µM unless noted.
Another assay has as its system SK-MEL-5 melanoma. The settings on record: 10 µM unless noted.
A further assay concerns UACC-62 melanoma. To be noted: 10 µM unless noted.
The test system of a further assay is LOX IMVI melanoma. The settings on record: 10 µM unless noted.
The subject of the next assay is SK-MEL-28 melanoma. To be noted: 10 µM unless noted.
The next assay relates to SK-MEL-2 melanoma. To be noted: 10 µM unless noted.
The test system of a further assay is EKVX NSCLC. To be noted: 10 µM.
In a further assay the test system is SN12C renal. The settings on record: 10 µM unless noted.
Another assay deals with UO-31 renal. To be noted: 10 µM unless noted.
For the next assay, the system named is TK-10 renal. To be noted: 10 µM unless noted.
The test system of another assay is ACHN renal. To be noted: 10 µM unless noted.
A further assay has as its system CAKI-1 renal. The settings on record: 10 µM unless noted.
The subject of the next assay is A498 renal. The settings on record: 10 µM unless noted.
Another assay relates to CCRF-CEM leukemia. The settings on record: 10 µM.
In another assay the test system is MOLT-4 leukemia. To be noted: 10 µM unless noted.

In the case of `O=C1Nc2ccccc2/C1=C/c1cn(CC(O)Cn2cc(/C=C3\C(=O)Nc4ccccc43)c3ccccc32)c2ccccc12` (centres undefined), the growth in the assay on HCT-15 colon is -69.8% (active); in the assay on HT29 colon it was -20.2% (active); in the assay with SNB-75 CNS, -95.9% (active); in the assay on SNB-19 CNS, -43% (active); in the assay with PC-3 prostate, -86.3% (active); in the assay on SK-MEL-5 melanoma, -80.2% (active). Also, the growth with UACC-62 melanoma is -75.2% (active); in the assay with LOX IMVI melanoma, -84.5% (active); in the assay with SK-MEL-28 melanoma it was -85% (active); with SK-MEL-2 melanoma, -57.6% (active); in the assay on EKVX NSCLC, -62.3% (active); in the assay on SN12C renal, -53.6% (active). The growth in the assay on UO-31 renal is -9.18% (active); with TK-10 renal it was -15.1% (active); with ACHN renal, -68.4% (active); in the assay with CAKI-1 renal, 9.83% (active); with A498 renal, -73.2% (active); in the assay with CCRF-CEM leukemia it was -30.6% (active). For the same compound, in the assay on MOLT-4 leukemia, the growth is -29.4% (active).

`O=C(Nc1ccccc1)Nc1ccc(Nc2ncnc3sc4c(c23)CCCC4)cc1`: the growth in the assay with HCT-15 colon is 110%; in the assay on HT29 colon, 96.2%; in the assay with SNB-75 CNS, 93.3%; in the assay on SNB-19 CNS, 95.9%; in the assay with PC-3 prostate, 89.9%; in the assay with SK-MEL-5 melanoma, 97.3%. The growth was 97.9% with UACC-62 melanoma; 99.5% with LOX IMVI melanoma; 116% in the assay on SK-MEL-28 melanoma; 114% with SK-MEL-2 melanoma; 102% in the assay on EKVX NSCLC; 99.3% in the assay on SN12C renal. The growth with UO-31 renal is 71.6%; in the assay on TK-10 renal it was 124%; with ACHN renal, 101%; in the assay on CAKI-1 renal, 100%; in the assay on A498 renal it was 83.4%; with CCRF-CEM leukemia, 92.4%. For the same compound, the growth in the assay on MOLT-4 leukemia is 89.5%.

Consider `COc1nc(OC)nc(-c2cc(C(=O)c3ccc(Br)cc3)n3cc(C)cc(C)c23)n1`, for which the growth with HCT-15 colon is 90.7%; with HT29 colon, 74.9%; in the assay with SNB-75 CNS, -32.2% (active); in the assay with SNB-19 CNS, 28.9%; with PC-3 prostate, 72.5%; in the assay on SK-MEL-5 melanoma it was 87.8%. The growth is 92.1% in the assay on UACC-62 melanoma; 3.88% (active) with LOX IMVI melanoma; 84.7% in the assay on SK-MEL-28 melanoma; 68.1% in the assay with SK-MEL-2 melanoma; 68.1% in the assay with EKVX NSCLC; 48% in the assay on SN12C renal. In addition, the growth was 71% in the assay on UO-31 renal; 82.1% in the assay on TK-10 renal; 18.5% in the assay on ACHN renal; 64.8% in the assay with CAKI-1 renal; 71.3% in the assay with A498 renal; 83.8% in the assay on CCRF-CEM leukemia. The growth with MOLT-4 leukemia is 96.6%.

For the compound `COC(=O)/C(Br)=C/c1c[nH]c2ccc(Br)cc12`, the growth is 76.8% in the assay on HCT-15 colon; 95.3% with HT29 colon; 90.1% in the assay on SNB-75 CNS; 88.7% in the assay with SNB-19 CNS; 70.8% in the assay on PC-3 prostate; 68% in the assay with UACC-62 melanoma. In addition, the growth in the assay with LOX IMVI melanoma is 62%; in the assay on SK-MEL-2 melanoma, 88.7%; in the assay with EKVX NSCLC, 76.2%; in the assay on SN12C renal, 88.1%; with UO-31 renal, 46.7%; with TK-10 renal it was 78.3%. The growth with ACHN renal was 86.7%; with CAKI-1 renal it was 69.1%; with A498 renal it was 92.3%; in the assay on CCRF-CEM leukemia, 23.4%; with MOLT-4 leukemia, 52.8%.

For `CC1=C(C)C[C@]2(C(=O)O[C@H]3CCCC[C@@H]32)[S@](=O)C1`, the growth was 112% in the assay with HCT-15 colon; 95.3% in the assay with HT29 colon; 98.4% in the assay with SNB-75 CNS; 105% in the assay with SNB-19 CNS; 110% in the assay with PC-3 prostate; 107% in the assay on SK-MEL-5 melanoma. For the same compound, the growth is 104% with UACC-62 melanoma; 97.6% in the assay on LOX IMVI melanoma; 118% in the assay on SK-MEL-28 melanoma; 86.3% in the assay with SK-MEL-2 melanoma; 109% in the assay on EKVX NSCLC; 102% with SN12C renal. The growth in the assay with UO-31 renal was 91.2%; in the assay with TK-10 renal, 89.7%; with ACHN renal it was 120%; in the assay with CCRF-CEM leukemia, 105%; in the assay on MOLT-4 leukemia it was 105%.

For `CCOC(=O)c1c(C)oc2ncnc(Nc3ccc(NC(=O)Nc4cccc(Cl)c4)cc3)c12`, the growth in the assay on HCT-15 colon is 59%; in the assay on HT29 colon, 37.1%; with SNB-75 CNS, 70.6%; with SNB-19 CNS, 84.7%; with PC-3 prostate it was 41.2%; in the assay with SK-MEL-5 melanoma it was 53%. Besides, the growth with UACC-62 melanoma was 69.1%; with LOX IMVI melanoma, 64.1%; with SK-MEL-28 melanoma it was 61.8%; with SK-MEL-2 melanoma, 72.7%; in the assay on EKVX NSCLC, 72.3%; with SN12C renal, 74%. Moreover, the growth in the assay with TK-10 renal was 79.2%; in the assay with ACHN renal it was 57.5%; in the assay on CAKI-1 renal it was 90.8%; with A498 renal, 63%; with CCRF-CEM leukemia, 31.5%; in the assay on MOLT-4 leukemia it was 49.3%.

As for `CCOC(=O)c1csc(-c2ccc(COC(=O)c3ccccc3)o2)n1`, the growth in the assay on HCT-15 colon was 96%; in the assay on HT29 colon it was 104%; in the assay with SNB-75 CNS, 92%; in the assay on SNB-19 CNS it was 97.5%; with PC-3 prostate, 96.6%; in the assay on SK-MEL-5 melanoma, 98.2%. Also, the growth was 102% in the assay on UACC-62 melanoma; 110% in the assay with LOX IMVI melanoma; 101% in the assay with SK-MEL-28 melanoma; 107% with SK-MEL-2 melanoma; 96.1% in the assay on SN12C renal; 83.5% with UO-31 renal. Also, the growth is 107% in the assay on TK-10 renal; 95% with ACHN renal; 81.2% in the assay with CAKI-1 renal; 112% in the assay with A498 renal; 4.16% (active) with MOLT-4 leukemia.

With `COc1cc2ncnc(-n3ncc4cc(NC(=O)Nc5ccc(Cl)c(C)c5)ccc43)c2cc1OC`, the growth in the assay with HCT-15 colon is 103%; with HT29 colon, 73.6%; in the assay on SNB-75 CNS, 82.7%; in the assay on SNB-19 CNS, 109%; in the assay on PC-3 prostate it was 65.6%; in the assay with SK-MEL-5 melanoma, 88%. In addition, the growth in the assay on UACC-62 melanoma was 88.9%; in the assay on LOX IMVI melanoma, 98%; with SK-MEL-2 melanoma, 92.5%; with EKVX NSCLC, 97.7%; in the assay with SN12C renal it was 98.8%; in the assay on UO-31 renal it was 100%. In addition, the growth in the assay with TK-10 renal is 95.9%; in the assay on ACHN renal it was 103%; in the assay with CAKI-1 renal, 92.7%; in the assay with A498 renal, 101%; in the assay with CCRF-CEM leukemia it was 102%; with MOLT-4 leukemia, 84%.
